# Reference: the OligoGym collection
# Target: DPM2
# Assay: pooled miR-30 sensor sort-seq; sequence = guide strand
# Settings: shRNA
row,Sequence,sensor-assay potency score (higher = more potent)
1,TCTCTTGGTCTTCAGCATCACA,-1.19
2,TCCCACAAACAGGAGCAGCAGG,-1.71
3,TGAACAGTCCCACAAACAGGAG,-1.56
4,TAGTAGGTGAAGATGATCAGGC,0.327

# Target: DPP3
# Assay: as above
# Settings: shRNA
row,Sequence,sensor-assay potency score (higher = more potent)
1,TCGACCTCTTTGAAGAGCCGGG,-0.473
2,TTGTCCTGGATCCAGAAGCGGG,-1.46
3,TTGGTGTCACCAAAGGACTTGT,-0.525
4,TGAAGCTCTCTATATACTGGGC,-0.35
5,TTCCTTACGCAGCAGCACCGTG,-1.18
6,TGTTGGAGTAAACACCCGCGGC,-1.37
7,TAGTTGGGGATGTTGATGCCGG,-0.85
8,AAGTTGGGAACAAACTTGGTGT,-0.148
9,AAGATCTCCAGCACTTGCGGGT,-0.379
10,TTGTAGTTGCCCATGTTGGAGT,-1.16
11,TCGTCCTGTACGAAGAGCTTGC,-0.841
12,TTGTCCTTCTCAAAGGTTGGGG,-0.0545

# Target: DPP9
# Assay: as above
# Settings: shRNA
row,Sequence,sensor-assay potency score (higher = more potent)
1,TCTTCCTTTCTTCTAGCGCAGG,-1.35
2,TTAATGTGTCTACTTCTTCCAC,-0.494
3,TTTGAAGGAGTTATTCACCAGC,-0.354
4,TAATGTGTCTACTTCTTCCACG,0.224
5,AATACTGTGTCTCTCGTTGGGG,0.209
6,TCGCTGTGGAAGTCGTAGGAGG,-1.41
7,TTATAAAAGAATAAGAATCGAC,-0.653
8,ATGAACATTGATCCAGACGTTG,-1.33
9,TAGCTGACCACGTAGAGGTGGT,-0.544
10,ATGTCATGAACATTGATCCAGA,-1.2
11,TTATTCACCAGCTGCACCTGGG,-0.396
12,TAGAGGAGGGAGTTCTCTCGGC,-0.587

# Target: DPPA5
# Assay: as above
# Settings: shRNA
row,Sequence,sensor-assay potency score (higher = more potent)
1,TTCGGGAACTTTCACCCACGGC,-1.56
2,TTGAGCATCCCTCGCTCCTGGC,-0.972
3,TTTCAGGTCTTCGGGAACTTTC,-1.57
4,TCTTCGGGAACTTTCACCCACG,-0.874
5,AGGGATTCGAGATCCGTCCGGG,-0.916
6,ATGGACTGGAGCATCCACTTGG,-0.436
7,TGTAAGGGATTCGAGATCCGTC,-0.0102
8,TTTGAGCATCCCTCGCTCCTGG,-0.61
9,TGGAGCATCCACTTGGTCCGGA,-0.524
10,TAAACCACGACCTCGGTGAGGT,-0.536
11,TTCGAGATCCGTCCGGGCCGAA,-1.6
